Results: ChEMBL document CHEMBL1157539, “Thousands of chemical starting points for antimalarial lead identification” (Nature, 2010)

Each compound was assayed on Plasmodium falciparum (assay: GSK_TCMDC: Inhibition of Plasmodium falciparum Dd2 in whole red blood cells, using parasite LDH activity as an index of growth. Test compounds present at 2uM).
Assay type: functional
With `COc1cccc(-c2cnc(-c3ccncc3)nc2C2CCN(Cc3ccc(NC(C)=O)cc3)CC2)c1` the Inhibition was 0%.
Work on `Clc1ccc2c(NCc3ccccc3)ccnc2c1` yielded an Inhibition of 100%.
For `CC(C)(C)c1cc(C(=O)N2CCN(c3ncccc3C(F)(F)F)CC2)n(Cc2ccccc2)n1`, the Inhibition was 99%.
Work on `O=C(NC1CCN(CCC[C@]2(c3ccc(Cl)c(Cl)c3)CCCN(C(=O)c3ccccc3)C2)CC1)c1ccc(Cl)cc1` yielded an Inhibition of 4%.
`COc1cccc(CNC[C@@H](O)[C@H](Cc2ccccc2)NC(=O)c2cc(OC(C)C)cc(N3CCCCS3(=O)=O)c2)c1.Cl` gave an Inhibition of 49%.
`O=C(O)C(F)(F)F.c1cc(CNCCc2ccncc2)cc(-c2ccc(-c3nc4ccccc4[nH]3)s2)c1` showed an Inhibition of 97%.
`Nc1nccc2ccc(-c3ccc(Oc4ccccc4)cc3)cc12.O=C(O)C(F)(F)F` was tested, and the Inhibition was 80%.
For `O=C(Nc1nc2cc(S(=O)(=O)NCc3ccc(Cl)c(Cl)c3)ccc2n1CCCn1ccnc1)c1ccc(Cl)cc1.O=C(O)C(F)(F)F`, the Inhibition was 44%.

What follows are compounds tested on HepG2 (assay: GSK_TCMDC: Percent inhibition of human HepG2 cell line. Test compounds present at 10uM.).
Assay type: functional
`COc1cc2ncnc(Nc3ccc(OCc4ccccc4)c(OCc4ccccc4)c3)c2cc1OC.Cl` was tested, and the Inhibition was 4%.
With `CC(CCCCCC(=O)Nc1ccc(CC(C)NCCc2cccc(Cl)c2)cc1)NCCc1cccc(Cl)c1` (stereo unspecified) the Inhibition was 99%.
`CCOc1ccc2c(=NN=Cc3ccccc3OC)cc(C)[nH]c2c1` was tested, and the Inhibition was 11%.
`CC(C)COc1ccc(Cl)cc1Cc1ccc(-c2nc3cnc4ccccc4c3[nH]2)o1` showed an Inhibition of 21%.
In the case of `Clc1ccc(CNc2ccnc(NCc3cccnc3N3CCCC3)n2)c(Cl)c1`, the Inhibition is reported as 37%.
With `Cc1ccc(S(=O)(=O)NC2=NC(=N)N(OCc3ccc(Cl)c(Cl)c3)C(C)(C)N2)cc1` the Inhibition was 0%.
`Cc1cccc2nc(-c3ccc(-c4cccc(NC(=O)c5cncn5C)c4)cc3)[nH]c12` was tested, and the Inhibition was 2%.
Compound `COc1cc(-c2nc(-c3ccc([N+](=O)[O-])cc3)c(-c3ccccc3)[nH]2)cc(OC)c1O` has an Inhibition of 7%.
In the case of `COc1ccc(-c2csc(C(=O)NC3CCC(N4CCC(c5ccccc5C)CC4)CC3)c2)cc1` (stereo unspecified), the Inhibition is reported as 64%.
For `COc1cc(OC)c2c(C)cc(NCCCN3CCOCC3)nc2c1`, the Inhibition was 6%.
For `NC1CCN(CCNCc2cccc(-c3ccc(-c4nc5cc(F)ccc5[nH]4)cc3)c2)C1.O=C(O)C(F)(F)F` (stereo unspecified), the Inhibition was 8%.
For `NCC1CCCN1Cc1ccc(-c2ccc(-c3nc4cc(C(F)(F)F)ccc4[nH]3)s2)cc1.O=C(O)C(F)(F)F` (stereo unspecified), the Inhibition was 31%.
Compound `CC(C)N1CCC(N(Cc2ccc(-c3ccc(Cl)cc3)cc2)C(=O)Cn2c(CCc3cccc(F)c3F)cc(=O)c3ccccc32)CC1.O=C(O)C(O)C(O)C(=O)O` has an Inhibition of 62%.
`CN(C)Cc1cccc(-c2ccc(NC(=O)c3ccc4c(=O)n(CCN5CCCCC5)cnc4c3)cc2)c1` gave an Inhibition of 23%.
`COc1ccc(-c2cc(C(=O)N[C@@H](Cc3ccccc3)C(=O)NCCN3CCCCC3)ccc2O)cc1` gave an Inhibition of 0%.
In the case of `CN1CCN(Cc2ccc(OCc3cccc(COc4ccc(CN5CCN(C)CC5)cc4I)c3)c(I)c2)CC1.Cl`, the Inhibition is reported as 93%.
`O=C(Nc1ccccc1Cc1ccccc1)c1ccccc1[N+](=O)[O-]` was tested, and the Inhibition was 0%.
`CC(Cc1ccc(CNC(=O)c2ccc(CC(C)NCCc3cccc(Cl)c3)cc2)cc1)NCCc1cccc(Cl)c1` (stereo unspecified) was tested, and the Inhibition was 99%.
`Cc1ccc(N2C(N)=NC(N)=NC2(C)C)cc1.Cl` showed an Inhibition of 43%.
`Cc1ccc(NC(=O)c2nc(N3CCN(c4ccncc4)CC3)ccc2Cl)cc1F.O=C(O)C(F)(F)F` gave an Inhibition of 51%.
Work on `Cc1nc(-c2ccc(-c3ccc(C(=O)Nc4ccc(Cl)c(N5CCN(C)CC5)c4)cc3)c(C)c2)no1` yielded an Inhibition of 23%.
`CN(Cc1cc(C(F)(F)F)cc(C(F)(F)F)c1)C(=O)C1CNCC1c1ccc(F)cc1.Cl` (stereo unspecified) was tested, and the Inhibition was 1%.
For `CC(CNc1nc(NCC(c2ccccc2)c2ccccc2)c2nc[nH]c2n1)c1ccccc1` (stereo unspecified), the Inhibition was 5%.
`COc1cc(OC)c(NC(=O)C2c3ccccc3C(=O)N(C)C2c2cccs2)cc1Cl` (stereo unspecified) showed an Inhibition of 4%.
Compound `CN(C)Cc1ccc(-c2cc3ncnc(Nc4ccc(OCc5cccc(F)c5)c(Cl)c4)c3s2)[nH]1` has an Inhibition of 53%.
Compound `CC(=O)N1N=C(c2cccs2)Sc2c1nc(-c1ccc(Cl)cc1)n2C(C)=O` has an Inhibition of 3%.
Compound `O=CO.Oc1ccccc1CNCc1ccc(-c2cnc(N3CCCC(c4ccccc4)C3)nc2)cc1` (stereo unspecified) has an Inhibition of 6%.
`CN(CCN(C)CC(O)c1ccc(Cl)c(Cl)c1)CC(O)c1ccc(Cl)c(Cl)c1.Cl` (stereo unspecified) showed an Inhibition of 22%.
